Experimental data from PubChem BioAssay.
Active and inactive are the calls of the source.

Experiment: E. coli acrAB mutant growth effects, primary screen, E. coli filamentation inducers, strain DRC39, OD650, 24 h (AID 1178);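 also: growth measured as culture turbidity by optical density at 650 nm; test concentration not given here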
Conditions: higher = more signal, called active from +8 up or from −8 down

z-score, inactive:
COC(=O)[C@H](C)NC(=O)CCC1CC(OC(=O)NCCc2ccc(F)cc2)CC2(CCCC(COC(=O)NCCc3ccccc3OC)O2)O1 (stereo not given in full) 0.636
CCOC(=O)[C@H](CC(C)C)NC(=O)CCC1CC(OC(=O)NCc2ccc3c(c2)OCO3)CC2(CCCC(COC(=O)NCCc3ccc(Cl)cc3)O2)O1 (stereo not given in full) 0.337
CC(CCN1CCc2nc(-c3ccccc3)c(-c3ccccc3)cc2C1)=NOC(C)CN1CCCc2nc(C)c(C)cc21 (stereo not given) 0.798
O=C1[C@H]2[C@H]3[C@H](O)[C@H](O)CC(=NO[C@@H]4O[C@H](CO)[C@@H](O)[C@H](O)[C@H]4O)[C@@H]3CC[C@H]2C(=O)N1C[C@@H]1CCCO1 0.564
COc1ccc(O[C@H]2C=C[C@@H](c3ccccc3)O[C@@H]2COC(=O)CCC(C)=NOC[C@@H](O)COCc2ccco2)cc1 -0.129
CC(C)=CCCC(C)=CCON=C1C[C@@H](O)[C@@H](O)[C@@H]2[C@@H]3C(=O)N(c4cccc(Oc5ccccc5)c4)C(=O)[C@@H]3CC[C@H]12 0.599
CO[C@@H]1C=CCC(=O)N[C@@H](C)C(=O)OC[C@@H](NS(=O)(=O)c2ccc(C)cc2)[C@H](C)C=CCC(=O)OC[C@H]1C 0.0721
COc1ccc(COC(=O)NN=C2C[C@@H](O)[C@@H](O)[C@@H]3[C@@H]4C(=O)N(c5cccc(Oc6ccccc6)c5)C(=O)[C@@H]4CC[C@H]23)cc1 0.829
CCOC(=O)CCN1C(=O)[C@H]2[C@H]3[C@H](O)[C@H](O)CC(=NNC(=O)OCc4ccccc4)[C@H]3CC[C@H]2C1=O -0.213
CO[C@@H](C(C)C)[C@@H](C)C1OC(=O)CC1O (stereo not given in full) 0.284
CCN1C(=O)[C@H]2[C@H]3[C@H](O)[C@H](O)CC(=NO[C@H](C)c4cn([C@@H]5COC[C@H]5O)nn4)[C@@H]3CC[C@H]2C1=O 0.319
CCOC(=O)[C@H](CC(C)C)NC(=O)CCC1CC(OC(=O)NCCc2ccc(F)cc2)CC2(CCCC(COC(=O)NCc3cccc(C(F)(F)F)c3)O2)O1 (stereo not given in full) 0.687
O=C1CCCC=C1C(O)C1CCCCC1 (stereo not given) 0.342
COc1ccc(COC(=O)NN=C2C[C@@H](O)[C@@H](O)[C@@H]3[C@@H]4C(=O)N(C5CCCCC5)C(=O)[C@@H]4CC[C@@H]23)cc1 -0.697
O=C1C2=CC[C@H]3C(=O)N(C4CCCCC4)C(=O)[C@H]3[C@H]2[C@H](O)[C@@H]2O[C@H]12 0.0488
O=C1C[C@@H](O)[C@@H](O)[C@@H]2[C@@H]3C(=O)N(C4CCCCC4)C(=O)[C@@H]3CC[C@@H]12 -0.574
C=CC[C@@H]1C=C[C@H](ON=CC[C@@H]2C=C[C@H](OC(C)=O)[C@@H](COC(C)=O)O2)[C@@H](CO)O1 0.879
CC(CCC(=O)OC[C@H]1O[C@H](C#Cc2ccccc2)C=C[C@@H]1Oc1ccc(C)cc1)=NO[C@H](C)c1cn([C@@H]2COC[C@H]2O)nn1 -0.698
COC(=O)[C@@H]1CC[C@H](C)[C@@H](c2ccc(C)cc2)N1C(=O)c1ccc(C=NOC[C@@H](O)[C@H]2O[C@@H]3OC(C)(C)O[C@@H]3[C@H]2O)cc1 0.507
C=CC[C@@H]1C=C[C@H](Oc2ccc(C)cc2)[C@@H](COC(=O)NCc2cccc3ccccc23)O1 -0.899
CCOC(=O)[C@H](CC(C)C)NC(=O)CCC1CC(OC(=O)NCc2ccc3c(c2)OCO3)CC2(CCCC(COC(=O)NCCC(C)C)O2)O1 (stereo not given in full) 1
CCOC(=O)CCN1C(=O)[C@H]2[C@H]3[C@H](O)[C@H](O)CC(=NO[C@@H]4O[C@H](CO)[C@@H](O)[C@H](O)[C@H]4O)[C@@H]3CC[C@H]2C1=O 0.225
COC(=O)[C@H](C)NC(=O)CCC1CC(OC(=O)NCc2ccc3c(c2)OCO3)CC2(CCCC(COC(=O)NCCCN3CCCC3=O)O2)O1 (stereo not given in full) 0.7
Cc1ccc(S(=O)(=O)N[C@@H]2COC(=O)CC=C[C@@H](C)[C@H](NS(=O)(=O)c3ccc(C)cc3)COC(=O)[C@H](C)NC(=O)CC=C[C@H]2C)cc1 0.983
CCOC(=O)[C@H](CC(C)C)NC(=O)CCC1CC(OC(=O)NCc2ccc3c(c2)OCO3)CC2(CCCC(COC(=O)NCCOC)O2)O1 (stereo not given in full) 0.214
